This is a sample that favours compounds with a hit; in the whole collection about 4.2% have one here.
Mito fusion act = qHTS Assay for Small Molecule Inhibitors of Mitochondrial Division or Activators of Mitochondrial Fusion; S. cerevisiae fusion-defective mutant growth rescue, CellTiterGlo 48 h; 0.23% of 320,000 active; AID 485298, 2010; Potency, µM (highest dose often 46.1 µM), hits mostly activators; further: nearly all actives have a fitted effect of over 45% in size
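Compounds are tested for their ability to restore growth of mitochondrial fusion-defective yeast strains at non-permissive 37C in YPEG medium over 48 hours. Viability is quantified by luciferase luminescence.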
a7 integrin act = qHTS for Activators of Integrin-Mediated Alleviation for Muscular Dystrophy; alpha7betagal myoblasts, beta-gal FDG fluorescence, 48 h; Potency, µM (titrated, usually from 38.3 µM), usual class: activators; 0.064% of 350,000 active; further: nearly all actives have a fitted effect of over 60% in size
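Alpha7betagal+/- myoblasts (passage 13) were plated 16-24 hr, then exposed to compounds (1:260 dilution of DMSO stock) for 48 hours at 37C. After MPER lysis, β-galactosidase reporter activity was read as FDG fluorescence (ex 480/em 540) after 30 minutes.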
MCF10A rerep = A quantitative high throughput screen for small molecules that induce DNA re-replication in MCF 10a normal breast cells; MCF 10A DNA re-replication, Hoechst nuclear intensity, 48 h; Potency, µM (titrated, usually from 46.1 µM), actives largely listed as activators; 2.9% of 350,000 active; further: nearly all actives have a fitted effect of over 50% in size
SW480 rerep = A quantitative high throughput screen for small molecules that induce DNA re-replication in SW480 colon adenocarcinoma cells; SW480 DNA re-replication, Hoechst DNA content imaging, 48 h; Potency, µM (series often up to 46.1 µM), hits mostly activators; 1.8% of 340,000 active; AID 624297, 2012; further: nearly all actives have a fitted effect of over 55% in size
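SW480 cells exposed to compounds for 48 hr at 37 C, 5% CO2, then Hoechst-stained 40 min. Nuclear DNA content imaged by fluorescence scanning (405 nm excitation, 500-530 nm emission); re-replication scored as increased high-intensity nuclei.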
A-T KAP1 phos = qHTS Assay for Identifying a Potential Treatment of Ataxia-Telangiectasia; F2112 A-T fibroblasts, KAP-1 phosphorylation AlphaLISA; neocarzinostatin DNA damage 30 min before lysis; Potency, µM (doses to about 57.5 µM), most hits filed as activators; 0.19% of 320,000 active; AID 485349, 2010; further: nearly all actives have a fitted effect of over 45% in size
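ATM-like activity read as KAP-1 phosphorylation via AlphaLISA donor/acceptor antibody pairs after lysis and 6 hr at 25C. Cells were ATM-null patient fibroblasts (F2112, hTERT), dosed 60 min, then exposed to the DSB inducer NCS for 30 min.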
Each line names hits and unclear results; the compound was inactive in the other large screens. The call rests on the fitted dose curve; in most records, active means well fitted activation curve with a large enough effect; inconclusive means small, poorly fitted or top-dose-only effect; inactive means no such curve, though single readings can be large or run the other way.

OC1CNc2c(ccc3ccccc23)C1 (stereo not drawn)	none (no result: Mito fusion act, A-T KAP1 phos)
CCOC(=O)c1ccc(-c2c(-c3cc(OC)c(OC)c(OC)c3)noc2C)cc1F	MCF10A rerep 1.5µM, SW480 rerep 2.9µM, A-T KAP1 phos inconclusive
COc1ccc(NC(=O)c2sc3nc(C)cc(C)c3c2N)c(OC)c1	MCF10A rerep inconclusive, SW480 rerep 15µM (no result: Mito fusion act, A-T KAP1 phos)
Cc1ccccc1C(=O)N1CCN(c2ccc(NC(=O)c3ccc([N+](=O)[O-])o3)cc2)CC1	MCF10A rerep inconclusive, SW480 rerep 1.6µM
CN(C)CCNC(=O)c1ccc2c(=O)n(Cc3ccc(Cl)cc3)c(=S)[nH]c2c1	MCF10A rerep inconclusive, SW480 rerep 23µM
O=S(=O)(/C(=C/c1ccc(C(F)(F)F)cc1)c1nc2ccccc2[nH]1)c1ccccc1	MCF10A rerep inconclusive, SW480 rerep inconclusive, A-T KAP1 phos 32µM
CCOC(=O)c1ccc(CN(Cc2ccccc2)S(=O)(=O)c2ccc(C)cc2)cc1	none (no result: a7 integrin act, MCF10A rerep, SW480 rerep, A-T KAP1 phos)
CCOC(=O)C(C)Oc1cccc2c(=O)n(CC(=O)Nc3ccc4c(c3)OCCO4)ccc12 (stereo not drawn)	none
Cc1ccc(CC(=O)Nc2ccccc2-c2ccccc2)cc1C	MCF10A rerep 9.2µM
COc1ccccc1C(CNC(=O)CNC(=O)c1ccc(C)c(C)c1)N1CCCC1 (stereo not drawn)	none
Cc1c(Cl)cccc1NC(=O)CCC(=O)NNC(=O)c1ccccc1	none (no result: SW480 rerep)
O=C(c1ccco1)[C@@H]1[C@@H]2C(=O)N(c3ccccc3)C(=O)[C@@H]2C2c3ccccc3C=CN21 (stereo partly drawn)	none
CC(C)(C)c1ccc(-c2nc(O)c(CC(=O)O)s2)cc1	none (no result: a7 integrin act, MCF10A rerep, SW480 rerep)
CCN(CC)S(=O)(=O)c1ccc(C(=O)NNC2=NS(=O)(=O)c3ccccc32)cc1	none
